# Measured values taken from the supplement of paper PMC7184167.
# Where a name gives a salt, the structure may show the parent alone.
# Test system: replication-induced senescent mouse newborn dermal fibroblasts (NBF)
# Experiment: relative cell viability of senescent cells (fraction); higher = less killing of senescent cells
# Details: 1 µM; 3 days
# Experimental: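 Replication-induced senescent newborn mouse skin fibroblasts (NBFs) in 24-well plates were treated with a Selleck FDA-approved drug library at 1 µM for 3 days.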
row,Structure (SMILES),relative cell viability
1,Cc1nc(Nc2ncc(C(=O)Nc3c(C)cccc3Cl)s2)cc(N2CCN(CCO)CC2)n1 [Dasatinib],1.39
2,"O=c1[nH]cc(F)c(=O)[nH]1 [Fluorouracil (5-Fluoracil, 5-FU)]",0.0476
3,CC(=O)O[C@@]12CO[C@@H]1C[C@H](O)[C@@]1(C)C(=O)[C@H](O)C3=C(C)[C@@H](OC(=O)[C@H](O)[C@@H](NC(=O)OC(C)(C)C)c4ccccc4)C[C@@](O)([C@@H](OC(=O)c4ccccc4)[C@H]21)C3(C)C [Docetaxel],0.565
4,CCCCC(=O)N(Cc1ccc(-c2ccccc2-c2nnn[nH]2)cc1)[C@H](C(=O)O)C(C)C [Valsartan],0.897
5,NC(=O)c1ncn([C@@H]2O[C@H](CO)[C@@H](O)[C@H]2O)c1N [AICAR (Acadesine)],1.02
6,CN(C)[C@@H](CCOc1cccc2ccccc12)c1ccccc1 [Dapoxetine HCl],1.08
7,COC(=O)Nc1nc2cc(C(=O)c3ccc(F)cc3)ccc2[nH]1 [Flubendazole],0.886
8,CO/N=C(\C(=O)N[C@@H]1C(=O)N2C(C(=O)OCOC(=O)C(C)(C)C)=C(/C=C\c3scnc3C)CS[C@H]12)c1csc(N)n1 [Cefditoren Pivoxil],0.949
9,C#Cc1cccc(Nc2ncnc3cc(OCCOC)c(OCCOC)cc23)c1 [Erlotinib HCl (OSI-744)],0.672
10,CCCC(CCC)C(=O)O [Valproic acid sodium salt (Sodium valproate)],1.11
11,Nc1nc(=O)n([C@@H]2CS[C@H](CO)O2)cc1F [Emtricitabine],1.04
